About 1,200 (63%) of roughly 1,900 compounds were called active. Rule as the data show it: active = inhibition above about 22%; inactive = the rest. So high a share suggests a set chosen from earlier hits. Not all results are given here.

A short description of this assay: cytotoxic compounds in IEC-6 epithelial cells, confirmation, cytotoxicity control, cell-based, luminescence (AID 1907).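 Also: 0% = vehicle and 100% = reference cytotoxic drug.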 Conditions: IEC-6 rat intestinal epithelial viability, at 5 µM, active compounds read high.
`Cc1cccc(CS(=O)(=O)c2ncc(Cl)c(C(=O)Nc3ccc(F)cc3)n2)c1`: the inhibition is 22.5% (active). The figure for `CC(C)OCCCNc1ncnc2c1[nH]c1ccc(F)cc12` is 34.4% (active); for `O=C(CN1C(=O)C2C3C=CC(C3)C2C1=O)Nc1nc(-c2ccccn2)cs1` (configuration not stated) it is 19.4% (inactive).

Turning to `C/C(=N\NC(=O)c1ccccc1F)c1ccccn1`, the inhibition was 67.3% (active).

In the case of `Cc1cc(C(=O)OCC(=O)NCc2ccco2)c(C)n1-c1ccccc1`, the inhibition is 55.2% (active).

Regarding `Nc1c(C(=O)NCc2ccccc2)nnn1Cc1cccc(Cl)c1`, the inhibition is 22.8% (active). The figure for `CCCCNc1nc2c(c(=O)n(C)c(=O)n2C)n1Cc1cccc(OC)c1` is 19.3% (inactive); for `COc1ccc(C)cc1Nc1nc(C)nc2c1oc1ccccc12` it is 22.4% (active). The figure for `CCCC1=Nc2cc(C(=O)NCc3ccco3)ccc2Sc2ccccc21` is 58.2% (active). To `Cn1cccc1/C=N/NC(=O)CNc1cccc2ccccc12` belongs 36.1% (active); to `COc1cc(NS(=O)(=O)c2ccc3ccccc3c2)c2ncccc2c1`, 63.1% (active). Take `CCOC(=O)c1c(C)[nH]c2c1-c1ccccc1C(=O)C2=O`: the inhibition is 100% (active). The figure for `Cc1cc(C)n2nc(CNS(=O)(=O)c3c(F)c(F)c(F)c(F)c3F)nc2n1` is 13% (inactive). The figure for `COc1ccc(Nc2oc(-c3ccccc3Cl)nc2C#N)cc1` is 58.2% (active); for `Cc1ccc(-n2c(SCC(=O)Nc3ncc(Cl)cc3Cl)nc3ccccc32)cc1` it is 44.1% (active); for `Cc1ccc(Nc2nc(N3CCOCC3)nc(N3CCOCC3)n2)cc1Cl` it is 63.1% (active). To `C/C(=N\NC(=O)c1ccoc1C)c1ccccc1O` belongs 31.9% (active); to `Cn1nccc1C(=O)NC1CCCc2c1cnn2-c1ccccc1F` (configuration not stated), 7.23% (inactive); to `CSc1nnc2ccc(-c3ccc(C)cc3)nn12`, 25% (active).

For the compound `C[C@@H]1C[C@@H]2O[C@H]2/C=C\C=C\C(=O)Cc2c(Cl)c(O)cc(O)c2C(=O)O1`, the inhibition was 38.8% (active).

As to `Cc1nc(Nc2ccc3c(c2)OCCO3)c2nnn(Cc3ccccc3Cl)c2n1`, the inhibition is 11.1% (inactive). In the case of `COC(=O)Nc1nc2ccc(Sc3ccccc3)cc2[nH]1`, the inhibition is 53.4% (active). For the compound `COc1ccc(C2=NOC(C(=O)NCc3ccco3)C2)cc1OC` (configuration not stated), the inhibition was 39.3% (active).

On to `CCOC(=O)CSC1=C(C#N)C(c2sccc2C)CC(=O)N1` (configuration not stated), for which the inhibition is 51.2% (active).

Take `Cc1ccc(CS(=O)(=O)c2ncc(Cl)c(C(=O)Nc3nnc(C)s3)n2)cc1`: the inhibition was 23.3% (active). The figure for `Oc1cccc(/C=N/Nc2ccc(Cl)nn2)c1O` is 2.22% (inactive). To `CCCOn1c(-n2nc(C)cc2C)nc2ccccc2c1=O` belongs -7.58% (inactive).

`COc1ccc(CNS(=O)(=O)c2cc(-c3cc(C)no3)ccc2C(C)C)cc1`: the inhibition was 51.7% (active). As to `COc1ccc(Nc2cc(=O)oc3ccccc23)cc1`, the inhibition was 49.1% (active).

As for `CCCOc1ccccc1C1CC(=O)Nc2cc3c(cc21)OCO3` (configuration not stated), the inhibition is 56.8% (active). On to `COc1ccccc1N(CC(=O)N/N=C(\C)c1ccccc1O)S(=O)(=O)c1ccc(C)cc1`, for which the inhibition is 10.4% (inactive). As for `CCOc1cc(C(=O)N2CCc3cc(OC)c(OC)cc3C2)ccc1OC(F)F`, the inhibition was 60.2% (active).

On to `COc1ccccc1NC(=O)c1ccc(C)s1`, for which the inhibition is 5.92% (inactive). The figure for `CCOc1ncccc1C(=O)NCCc1ccc(OC)cc1` is 12.2% (inactive); for `Cc1cccc(NS(=O)(=O)c2ccc(-c3cnc(C4CC4)o3)cc2)c1` it is 53% (active). To `COc1ccc(NC(=O)/C(Cl)=C(/Cl)S(=O)Cc2ccc(C)cc2)cn1` (configuration not stated) belongs 89% (active). As to `O=C(NC(Nc1nc2ccc([N+](=O)[O-])cc2s1)(C(F)(F)F)C(F)(F)F)c1ccccc1`, the inhibition is 97.9% (active).

With `O=C(Nc1ccccc1Cl)/C(Cl)=C(\Cl)S(=O)c1ccccc1` (configuration not stated), the inhibition was 78.4% (active).

As to `Cc1cccc(NC(=O)c2nc(S(=O)(=O)Cc3ccccc3)ncc2Cl)c1`, the inhibition is 12.9% (inactive). The figure for `CC[C@H]1CN2CCc3cc(OC)c(OC)cc3[C@@H]2C[C@@H]1C[C@H]1NCCc2cc(OC)c(OC)cc21` is 97.2% (active). The figure for `Cc1nn2c(NCCN(C)C)c3c(nc2c1-c1ccccc1)CCC3` is -0.91% (inactive).

Turning to `O=c1cc(-c2ccccc2)[nH]c2cc(F)ccc12`, the inhibition was 53.6% (active). The figure for `CC[n+]1cc(C)ccc1/C=C/c1ccc(N(C)C)cc1` is 19.6% (inactive). The figure for `CCCOC(=O)c1[nH]c2c(c1C)C(=O)CC(c1cccs1)C2` (configuration not stated) is 57.1% (active); for `CCOc1c(Nc2cccc(Cl)c2)c(=O)c1=O` it is -1.97% (inactive); for `CCOC(=O)/C=C/C(=O)OCC(=O)NC(c1ccccc1)c1ccccc1` it is 43.9% (active).

With `CNC[C@H](CC1CCCCC1)NC[C@H](NCCC1CCCC1)[C@H](C)O`, the inhibition was 56.1% (active). To `O=C(NCCOc1cccnc1)c1ccc(OC2CCN(Cc3ccccn3)CC2)cc1` belongs 99.6% (active). Consider `CC(=O)NC1=NN(C(C)=O)C(C)(c2ccc(Cl)s2)S1` (configuration not stated), for which the inhibition is 41.6% (active). To `COc1ccccc1C1C2=C(COC2=O)Nc2cc3c(cc21)OCO3` (configuration not stated) belongs 62.6% (active); to `Cc1cccc(/C=N/NC(=O)CNc2cccc3ccccc23)n1`, 26.7% (active); to `Cc1ccc(/C=N/NC(=O)COc2ccccc2-c2ccccc2)cc1`, 72.2% (active). To `CC(C)c1cc(C(=O)N/N=C/C(Br)=C/c2ccccc2)n[nH]1` belongs 42.1% (active); to `CCN1/C(=C\c2ccc3ccccc3[n+]2CC)Sc2cc(C)ccc21`, 39.4% (active). To `COc1ccccc1N1CCN(C(=O)c2cc(=O)c3cc(C)cc(C)c3o2)CC1` belongs 60% (active); to `CC(C)(C)Nc1nc(-c2ccccn2)nc2ccccc12`, -6.6% (inactive).

In the case of `CCN1/C(=C/c2ccc3ccc(C)cc3[n+]2CC)Sc2ccccc21`, the inhibition is 39.8% (active). The figure for `CSc1nnc(NC(=O)c2nc(S(=O)(=O)Cc3ccc(C)cc3)ncc2Cl)s1` is 14.9% (inactive); for `O=S(=O)(c1ccc(Br)cc1)N1CCC(c2nc3ccccc3[nH]2)CC1` it is 27.5% (active). The figure for `COc1cccc2sc(N(CCCN(C)C)C(=O)CCS(=O)(=O)c3ccccc3)nc12` is 7.79% (inactive); for `CCN(CC)c1ccc(NC(=O)c2ccc(Cl)nc2)cc1` it is 38% (active).

Regarding `Cc1cccc(-n2ncc(Cl)c(Cl)c2=O)c1`, the inhibition was 27.2% (active).

Regarding `CC(C)OC(=O)CN1C(=O)C(=O)c2ccccc21`, the inhibition is 9.06% (inactive). To `COc1ccc2c(c1OC)C(=O)OC2Nc1nc(-c2ccccc2)cs1` (configuration not stated) belongs 25% (active); to `CCOc1ccccc1NC(=O)Cn1nnc(C(=O)NCc2cccs2)c1N`, 56.9% (active); to `C=CCC1(CC=C)CCCN1C(=O)c1cc(COc2ccc(-n3cncn3)cc2)on1`, 8.6% (inactive). To `Cc1ccc(-c2csc(NC3OC(=O)c4ccccc43)n2)cc1` (configuration not stated) belongs 28.3% (active). The figure for `CCn1c(C)nc2c1C(=O)c1ccccc1C2=O` is 10.1% (inactive); for `O=C(Nn1cc(C(=O)N2CCN(c3ccccc3F)CC2)c2ccccc2c1=O)c1cnccn1` it is -3.18% (inactive); for `CCOc1cc(/C=C/c2nc3ccccc3c(=O)[nH]2)cc(Br)c1OC` it is 50.8% (active).

In the case of `COc1ccc(CS(=O)/C(Cl)=C(/Cl)C(=O)Nc2ccc(OC)nc2)cc1` (configuration not stated), the inhibition was 73.2% (active).

On to `Cn1nccc1C(=O)NC1CCCc2c1cnn2-c1ccc(F)cc1F` (configuration not stated), for which the inhibition is 23.2% (active). To `Cc1ccc(S(=O)(=O)C2(S(=O)(=O)c3ccc(C)cc3)CCCC2)cc1` belongs 23.1% (active); to `COc1ccc(Nc2cc(C)nc(-n3nc(C)cc3C)n2)cc1`, 54.9% (active).

As for `CCOC(=O)C1=C(N)N2C(=O)C(C)SC2=C(C(=O)OCC)C1c1cc(OC)c(OC)c(OC)c1` (configuration not stated), the inhibition is -3.21% (inactive).

On to `O=C1C(=O)N(CC2COc3ccccc3O2)c2ccccc21` (configuration not stated), for which the inhibition was -2.39% (inactive).

On to `O=[N+]([O-])c1ccccc1S(=O)(=O)Nc1cccc2cccnc12`, for which the inhibition was 48.3% (active). To `Cc1cccc(NC(=O)c2ccc([N+](=O)[O-])o2)c1` belongs 20% (inactive). To `CC(=O)c1ccc(Oc2cc(C)nc(-n3nc(C)cc3C)n2)cc1` belongs 49.9% (active); to `COc1cccc(C(=O)Nc2ccc(N3CCCC3)cc2)c1`, 43.2% (active). As for `CSc1nc(N(C)NC(=O)c2cccc(C)c2)c2ccccc2n1`, the inhibition was 76.1% (active). The figure for `CC1CCCCN1S(=O)(=O)c1ccc(C(=O)Nc2nnc(-c3cccs3)o2)cc1` (configuration not stated) is 18.5% (inactive); for `Cc1onc(NC(=O)c2ccc([N+](=O)[O-])o2)c1Br` it is -1.42% (inactive); for `CCOc1ccccc1N1CCN(C(=O)c2ccc3[nH]c(C)c(C)c3c2)CC1` it is 29% (active).

Regarding `CCCCCCCCn1c2c(c(=N)c3c1CCC3)CCCC2`, the inhibition was 49.4% (active). To `CCOc1cccc(-n2nnnc2-c2ccc(OC)cc2)c1` belongs 39.2% (active); to `COc1cccc(C(=O)Nc2ccc(N3CCN(C(=O)c4ccco4)CC3)cc2)c1`, 23.9% (active).
